From PubChem
ELG1 DNA repair: blocks ELG1-dependent DNA repair in HEK293T cells. HEK293T ELG1-luciferase reporter, luminescence, 16 h; DNA damage induced by 5-fluorouridine. Potency, µM (doses to about 46.1 µM), for inactives: top-dose activity change, negative = inhibition, actives largely listed as inhibitors. 330,000 compounds, 2.3% hits; also: % is scaled to controls: 0 for no effect and ±100 for the full control effect; nearly all actives have a fitted effect of over 55% in size
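Cells (2,000 per well) received 5-fluorouridine plus test compound or DMSO and were incubated 16 hr at 37 °C, 5% CO2. Luciferase activity was read by luminescence 30 min after ONE-Glo addition; signal suppression marked inhibition of damage-induced ELG1 function.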
KB-3-1 cytotox: kills parental KB-3-1 adenocarcinoma cells; Potency, µM (top dose mostly 46.1 µM), usual class: cytotoxic; AID 1347075; 400,000 compounds, 1.4% hits; KB-3-1 viability, CellTiter-Glo ATP luminescence, 72 h; also: % is scaled to controls: 0 for no effect and ±100 for the full control effect; nearly all actives have a fitted effect of over 60% in size
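KB-3-1 cells, DMEM (no phenol red) + 10% FBS; compound by pin transfer, 72 h, 37 °C. Readout: CellTiter-Glo luminescence after 10 min. Data normalized, curve-fitted.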
KB-V1 MDR tox: KB-V1 MDR subline cytotoxicity; KB-V1 MDR cells viability, CellTiter-Glo, 72 h; Potency, µM (top dose mostly 46.1 µM), hits mostly cytotoxic; 400,000 compounds, 3.4% hits; AID 1347076; also: % is scaled to controls: 0 for no effect and ±100 for the full control effect; nearly all actives have a fitted effect of over 60% in size
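Cytotoxicity via CellTiter-Glo luminescence after 72 h compound exposure at 37 degrees C. Cells: drug-selected KB-V1 line, DMEM phenol-red free plus 10% FBS. Compounds tested at multiple concentrations; normalized data fitted to concentration-effect curves.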
SW480 rerep: DNA re-replication induction in SW480 cells. SW480 DNA re-replication, Hoechst DNA content imaging, 48 h. Potency, µM (top dose mostly 46.1 µM), for inactives: top-dose re-replication activation, hits mostly activators. 340,000 compounds, 1.8% hits; also: % of control where 0% means no effect; nearly all actives have a fitted effect of over 55% in size
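Treated cells incubate 48 hr (37 C, 5% CO2), are stained 40 min with Hoechst, and nuclear fluorescence is enumerated; a rise in nuclei with high DNA signal marks re-replication.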
MCF10A rerep: DNA re-replication induction in MCF 10a cells | Potency, µM (doses to about 46.1 µM), for inactives: top-dose activity, positive = re-replication, most hits filed as activators | 350,000 compounds, 2.9% hits | MCF 10A DNA re-replication, Hoechst nuclear intensity, 48 h | AID 624296; also: % of control where 0% means no effect; nearly all actives have a fitted effect of over 50% in size
An asterisk follows results filed as active; i = inactive; ? = inconclusive; nt = no result given; ! = repeats disagree; [ ] = remark or other dose. Compounds with a hit are over-represented: about 8.1% of the library has one in this group of screens. Calls follow the shape of the dose curve; as a rule, active = well fitted curve in the direction sought with a large enough effect; inconclusive = small, poorly fitted or top-dose-only effect, or another doubt; inactive = no such curve, though single readings can be large; an effect the other way counts as inactive or inconclusive. Potency is read from the fitted curve at half-maximal effect.

SMILES | ELG1 DNA repair | KB-3-1 cytotox | KB-V1 MDR tox | SW480 rerep | MCF10A rerep
Cc1cc(C)nc(Sc2ccc3nnc(C(F)(F)C(F)(F)C(F)(F)F)n3n2)n1 | -1% | i | i | 15µM* | ?
CCC(C)c1ccccc1N1CC(C(=O)Nc2cc(S(=O)(=O)N3CCOCC3)ccc2OC)CC1=O (stereo not given) | nt | i | i | 16µM* | 9%
COc1ccccc1N1CCN(C(=O)CSc2nc3ccccc3nc2Cc2ccccc2)CC1 | nt | i | i | nt | nt
CCc1ccc(OCc2ccccc2C(=O)Nc2ccc3nc(C)cc(N)c3c2)cc1 | nt | 16µM* | ? | nt | nt
Cc1c(NS(=O)(=O)c2ccc3c(c2)OCCO3)cccc1-c1nc2cccnc2s1 | ? | ? | i | 0% | 1%
CC1CCCCN1S(=O)(=O)c1ccc(S(=O)(=O)N2CCCC2)cc1 (stereo not given) | -16% | i | i | -1% | 5%
C=CCn1c(SCc2cc(C(C)=O)ccc2OCC)nc2ccccc2c1=O | ? | 1.2µM* | 2.3µM* | 1.8µM* | 1µM*
COc1ccc2c(c1)C(C)=CC(C)(C)N2S(=O)(=O)c1ccc(Br)cc1 | 7% | 4.1µM* | 3.3µM* | 18µM* | ?
Cc1ccc(-c2nc(CSCC(=O)NCc3cccnc3)c(C)o2)cc1 | -29% | ? | 3.7µM* | 0% | 0%
CC1CCN(c2c(NCC3CCC(C(=O)N4CCc5ccccc5C4)CC3)c(=O)c2=O)CC1 (stereo not given) | 9.2µM* | ? | i | -5% | 20%
Cc1cc(/C=N/Nc2nc(N3CCOCC3)nc(N3CCOCC3)n2)c(C)n1-c1ccccc1 | 7.3µM* | i | i | 0% | 14%
O=C1C=C(Nc2ccc(F)cc2)c2ccccc2C1=O | ? | ? | 21µM* | 9.2µM* | ?
CCC(=O)C(C#N)(c1ccc(OC)c(OC)c1)C(C)C (stereo not given) | ? | i | i | 0% | -2%
Cc1ccc(NC(=O)C2=COCCO2)cc1S(=O)(=O)N1CCOCC1 | 5% | i | i | -1% | -3%
CCOC(=O)C1=C(C)NC2=C(C(=O)CCC2)C1c1coc2ccccc2c1=O (stereo not given) | 10% | i | i | 3% | 0%
O=C(c1ccc(Cl)cc1)c1ccc(OCC(=O)N2CCOCC2)cc1 | 0% | i | 18µM* | -1% | 9%
CCOC(=O)CC1COc2ccccc2N1C(=O)c1ccc(F)cc1 (stereo not given) | 7% | i | i | 13% | 3%
Cc1[nH]c2ccc(C(=O)O)cc2c1C | ? | i | i | 26µM* | 23µM*
Cc1c(NC(=O)c2cccc(-c3cc4ccccc4oc3=O)c2)cccc1-c1nc2ncccc2o1 | 13µM* | i | i | -4% | 0%
O=c1cc(-c2ccc(F)cc2)oc2ccccc12 | nt | ? | 13µM* | -2% | 11%
C=CCN(CC=C)C(=O)Cc1ccc(F)cc1 | 2% | i | i | 2% | 3%
COc1ccc(C2=CCCCCC2)c(OC)c1OC | nt | i | i | -1% | ?
CCN(CC)S(=O)(=O)c1cccc(NC(=O)c2ccc(-n3nc(C)cc3C)cc2)c1 | 15µM* | ? | 2.9µM* | -25% | 5%
C=CCOn1c(=O)c(-c2ccc(OC)cc2)[n+]([O-])c2ccccc21 | 4% | i | i | 2% | 5%
CCCC(C(=O)NC(C)(C)C)N(Cc1ccccc1Cl)C(=O)c1snc(C(N)=O)c1N (stereo not given) | ? | i | ? | ? | 13µM*
SMILES | ELG1 DNA repair | KB-3-1 cytotox | KB-V1 MDR tox | SW480 rerep | MCF10A rerep
O=C(COc1ccc(F)cc1Br)Nc1ccccc1N1CCOCC1 | -29% | i | 8.2µM* | 4% | 0%
CCS(=O)(=O)N1Cc2ccccc2CC1C(=O)Nc1cccc(OC)c1 (stereo not given) | 2.3µM* | i | i | 0% | 12%
COc1ccc(C(=O)c2sc(Nc3ccccc3)nc2N)cc1 | ? | i | 13µM*! | ? | ?
Nc1c(Cl)c(Cl)nc(C(=O)OCC(=O)N2CCCC2=O)c1Cl | 27% | i | ? | 2% | 3%
COc1ccc(C)cc1NC(=O)c1nnn(Cc2cccc(F)c2)c1N | -5% | ? | i | 20% | 27%
Cc1ccc2c(C(=O)CCl)c(C)[nH]c2c1 | -17% | 13µM* | ? | ? | 18µM*
CC(OC(=O)c1ccc(Cl)nc1)C(=O)NC(C)(C)C (stereo not given) | 2% | i | i | -1% | -4%
CCOC(=O)C(C)Oc1cccc2c(=O)n(CC(=O)NCc3ccccc3)ccc12 (stereo not given) | ? | 1.2µM* | 2.1µM* | 1.3µM* | 0.58µM*
Cc1cccc(N(CC(=O)NC(C)C)C(=O)CCC(=O)Nc2nccs2)c1 | -16% | i | i | 5% | -3%
COc1ccccc1-c1nc2c3c(-c4ccccc4)c(-c4ccccc4)oc3ncn2n1 | nt | i | i | nt | nt
COc1ccc(CC(=O)Nc2ccc(NC(=O)c3ccccc3F)cc2)cc1 | ? | i | i | -67% | 2%
Cn1cc(C2=C(c3cn(CCCSC(=N)N)c4ccccc34)C(=O)NC2=O)c2ccccc21 | nt | 4.1µM* | ? | nt | nt
CCN(CC)S(=O)(=O)c1ccccc1/C=N\O | ? | i | i | -10% | -4%
CC1CCC(NC(=O)C2COc3ccccc3O2)CC1 (stereo not given) | ? | i | i | -6% | -2%
Cc1noc(C)c1CSc1nnc2n(-c3ccccc3)c(=O)c3ccccc3n12 | nt | i | i | 3% | -3%
CCCn1c(N)c(N(CCOC)C(=O)C(C)Oc2ccc(F)cc2)c(=O)[nH]c1=O (stereo not given) | 10% | i | ? | -50% | 0%
Cc1ccc(CNC(=O)c2cc3c(=O)n4cccc(C)c4nc3n(CC3CCCO3)c2=N)cc1 (stereo not given) | -1% | nt | nt | nt | nt
Cc1cccc(-n2cc(CN3CCN(Cc4nccn4C)CC3)c(-c3cccc(F)c3)n2)c1 | 18µM* | i | i | 1% | -9%
Cc1ccc(C)c(Oc2nc3c(c(=O)n(C)c(=O)n3C)n2Cc2ccccc2)c1 | nt | i | ? | nt | nt
COc1ccc2cc3cc(C(=O)NCCc4ccc(OC)c(OC)c4)oc3nc2c1 | 5.2µM* | i | ? | -1% | ?
O=C(c1ccc(N2CCOCC2)c([N+](=O)[O-])c1)N1CCN(c2ccccc2)CC1 | nt | i | i | 9% | 16%
